Reference: PubChem BioAssay (NCI)
About 79,000 compounds went through this panel and 15% of them were active in at least one assay; those are over-represented in the sample as a whole. Activity calls are given as the source filed them. Rule as the data show it: active = growth inhibition above about 70%; inactive = the rest.

Assay: NCI Yeast Anticancer Drug Screen. Data for the rad52 strain (AID 147);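 also: 0% = growth of vehicle-treated control cultures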
Details: S. cerevisiae rad52 mutant growth inhibition, hits give high values
Experimental: Growth inhibition of yeast strains with defined genetic alterations is measured as a screen for potential anti-cancer activity. Selected strains with alterations in DNA damage repair or cell cycle control were exposed to compounds and growth inhibition was measured relative to vehicle treated controls. The strain used in this assay is rad52

Measured: growth inhibition

CCN1CCC(O)(c2ccc(Oc3ccc(Cl)cc3)cc2)C(C(=O)c2ccc(Oc3ccc(Cl)cc3)cc2)C1 (stereo not given)
inactive: at 1.2 µM -10% | at 3.7 µM -14% | at 11.0 µM -16% | at 33.0 µM -6% | at 100.0 µM 12%

Cc1oc2ccccc2c(=O)c1Cn1nnc2ccccc21
inactive: at 1.2 µM -1% | at 3.7 µM -2% | at 11.0 µM 0% | at 33.0 µM 9% | at 100.0 µM 56%

COc1ccc2cc(C(C)C(=O)N3CCOC3=O)ccc2c1 (stereo not given)
inactive: at 1.2 µM -9% | at 3.7 µM -16% | at 11.0 µM -7% | at 33.0 µM -8% | at 100.0 µM 12%

NC(=S)N1N=C2c3ccccc3CC[C@H]2[C@@H]1c1ccc(Cl)cc1
active: at 100.0 µM 88%
inactive: at 1.2 µM 26% | at 3.7 µM 31% | at 11.0 µM 39% | at 33.0 µM 48%

CCCCN(CCCC)c1ccc(N=Nc2ccc(S(=O)(=O)O)cc2)cc1
active: at 33.0 µM 89% | at 100.0 µM 90%
inactive: at 1.2 µM 21% | at 3.7 µM 48% | at 11.0 µM 40%

O=C1c2ccccc2-c2cc3ccccc3c(=O)n21
active: at 11.0 µM 91% | at 33.0 µM 93% | at 100.0 µM 87%
inactive: at 1.2 µM 32% | at 3.7 µM 64%

CCOC(=O)/C(=C\c1ccc(F)cc1)C(C)=O
active: at 33.0 µM 94% | at 100.0 µM 98%
inactive: at 1.2 µM -43% | at 3.7 µM -17% | at 11.0 µM 57%

CC1(C)CC(=O)C(C=NC(=S)C(N)=S)=C(O)C1
inactive: at 1.2 µM -47% | at 3.7 µM -57% | at 11.0 µM -63% | at 33.0 µM -49% | at 100.0 µM 69%
